Test results published in ChEMBL document CHEMBL3988442, “University of Dundee, Small-Polar-MMV Screening Library” (2021).
About 13,000 (27%) of roughly 48,000 compounds showed an effect of 50% or more. Some of the results follow.

test system: Wolbachia pipientis; test: Anti-Wolbachia Cell-Based Screen; assay type: functional; set-up: scale not given: in the data most compounds retested in dose-response had high values; conditions: 5 µM

Compound	Percent Effect [%]
CN1N=C(C(=O)NCc2ccc3c(c2)CCCN3C)CCC1=O	13.95
CCCSc1ncc(Cl)c(C(=O)NC(CCSC)C(=O)O)n1 (stereo not given)	125.3
CCCOC1CCCN(Cc2nc(-c3ccc(F)cc3F)oc2C)C1 (stereo not given)	11.6
CC(CC(=O)NS(C)(=O)=O)C1CCCCC1 (stereo not given)	81.01
CN(Cc1ccc([S+](C)[O-])cc1)c1cncc(Br)c1 (stereo not given)	105.7
O=C(Cn1cccc2cc(-c3ccc(F)cc3)nc1-2)N1CCC(O)CC1	121.3
COc1cccc(Cn2ncc(N(C)CCc3ccccc3)cc2=O)c1	-17.12
C=C(C)CN(Cc1cccc(O)c1)C1CCC(O)CC1 (stereo not given)	3.823
Cc1cnn(CC2CCCN2C(=O)c2cccc(-n3ccc(C)n3)c2)c1 (stereo not given)	119
Cl.O=C(C1CCCCC1)N1CCC2(CC1)CNCc1ccccc12	2.33
Cc1noc(C2CCN(C(C)c3nc(C4CC4)no3)CC2)n1 (stereo not given)	2.218
CC(Cn1cccn1)NC(=O)C1=Cc2ccccc2OC1 (stereo not given)	2.492
COc1coc(CN2CCCC3(CCC(=O)N(CC4CC4)C3)C2)cc1=O (stereo not given)	-7.938
Cc1ccc(C(=O)N(C)Cc2cc(Br)cs2)cn1	108.4
c1ccc(Cn2cccn2)c(CNCC2CNc3ccnn3C2)c1 (stereo not given)	2.44
Cn1ccc(C2CCCCN2C(=O)c2cccc(-n3cccn3)c2)n1 (stereo not given)	-0.8494
Cn1nnc2cc(C(=O)NS(=O)(=O)Cc3ccc(F)cc3)ccc21	-12.26
Cc1cccc(NS(=O)(=O)c2cc3c(c(C(=O)O)c2)OCCO3)c1	105.7
O=C([C@H]1COC[C@H]2CN(c3ccncn3)C[C@H]21)N1CCCC1	-2.247
CC/C=C(/C)C(=O)N1CSCC1C(=O)N(C)CCc1ccncc1 (stereo not given)	-7.241
Cc1oc(C(=O)O)cc1S(=O)(=O)Nc1ccc(Cl)c(F)c1	-4.199
Cc1nccn1CC1CCCN(Cc2ccc(-c3cccnc3)cc2)C1 (stereo not given)	30.54
COCc1ncn2c1CN(S(=O)(=O)c1cccc(OC)c1)CC2	5.522

Compound	Percent Effect [%]
CC(NS(N)(=O)=O)c1ccc(OCc2ccc(F)cc2)cc1 (stereo not given)	111.6
Cc1ccsc1C(=O)N1CC[C@H]2CO[C@H](CN(C)C)[C@H]2C1.O=C(O)C(F)(F)F	3.155
CCn1cc(CN2CCCN(C(=O)c3ccccc3OC)CC2)cn1	106.4
CCN(CC)CCn1cc(NC(=O)Nc2ccccc2OC)cn1	2.741
O=C(O)C(F)(F)F.O=C(c1cocn1)N1C[C@@H]2CN(Cc3ccco3)CCO[C@@H]2C1	-2.402
N#Cc1cccc(OCCCN2CCN(C(=O)c3ccoc3)CC2)c1	-11.27
Cn1c(C2CC2)nc2cc(NC(=O)C3(O)CCCC3)ccc21	-3.273
CCN(CC)S(=O)(=O)N1CCC(c2c(C(N)=O)sc3ccccc23)C1 (stereo not given)	158.5
CCN(CC(=O)NC)C(=O)c1sc(Cc2ccccc2)nc1C	-6.036
O=C(NC[C@]12COC[C@H]1CN(Cc1nccs1)C2)c1ccccc1.O=C(O)C(F)(F)F	17.76
COc1cccc(CNc2cc(CO)ccc2Cl)c1	-79.64
COCC1CN(Cc2ccsc2)Cc2cnn(C)c21 (stereo not given)	97.33
CCN(CC1CCOCC1)C(=O)Cn1cccc(C(F)(F)F)c1=O	-10.75
CS(=O)(=O)N1CCC(CNc2cc(Cl)ccc2C#N)CC1	125.4
Cc1cc2c(cc1Cl)C=CC1(CCN(CC(=O)NC3CCCC3)CC1)O2	121.2
CC(C)(C)c1oc(C(N)=O)cc1CN1CCCCC1CN1CCOCC1 (stereo not given)	-21.84
c1cc(C2CCN(C3CCCCC3)C2)n[nH]1 (stereo not given)	99.9
CCN(C(=O)NCc1ccc(C)cc1OC)C(C)c1cccnc1 (stereo not given)	2.223
O=C(Nc1ccccc1F)NC1(CO)CCOCC1	2.484
CO[C@H]1CN(C(=O)c2cccc(C)n2)CC[C@@]12CCCO2	114.9
O=C(O)C(F)(F)F.O=C(O)C(F)(F)F.c1cnc(N2CCC3(CCN(CC4CC4)CC3)CC2)nc1	-4.913
COc1cc(N(C)Cc2cccc(-n3cccn3)c2)nc(N)n1	-41.52
CC(C)Cc1noc(CN2CCC(NC(=O)c3cccs3)CC2)n1	5.621

Compound	Percent Effect [%]
CCS(=O)(=O)N1CCc2nc(C3CCN(C(=O)C4CC4)C3)nc(O)c2C1 (stereo not given)	88.69
O=C(Nc1cnn(-c2ccccc2Cl)c1)N[C@@H]1C=C[C@H](CO)C1	-14.17
CS(=O)(=O)N1CCCC(c2cncc(Nc3ccccn3)n2)C1 (stereo not given)	103.2
Cc1ccc(C(=O)N(C)Cc2ccc(Br)s2)c(=O)[nH]1	139.4
COc1ccc(F)c(CN2CCCC(O)(CNCc3ncc[nH]3)C2=O)c1 (stereo not given)	0.3473
Cc1ccc(-c2nc(CC(=O)NCC(C)N3CCOCC3)cs2)o1 (stereo not given)	-1.179
Cn1nc2c(cc1=O)CN(CC(=O)Nc1ccc(Cl)cn1)CC2	-5.01
Cc1cccc(N2CCN(C(=O)Nc3cnn(CC(N)=O)c3)CC2)c1	-8.219
CC[C@@H]1N(Cc2ccco2)CCC[C@]12CCC(=O)N2C.O=C(O)C(F)(F)F	98.83
CCN(CC)CCSc1ncnc2[nH]ncc12	-13.76
Cc1noc(C2CCCN(C(=O)c3ccc(Cl)cc3F)C2)n1 (stereo not given)	-0.5657
CC(CCc1ccccc1F)C(=O)NS(C)(=O)=O (stereo not given)	-12.84
CC(Cn1ccnc1)NC(=O)NCCN1CCc2ccccc2C1 (stereo not given)	3.376
Cc1nc(C2CCN(C(=O)CO)CC2)cc(N2CCOCC2)n1	8.233
Clc1cc(NCc2ccncc2)nc2[nH]ccc12	93.22
CC(C)(C)C(=O)NCCc1ccn(-c2ccccc2)n1	8.286
Cc1cc(NC(=O)CNc2cccc(OC(F)F)c2C)n(C)n1	-2.043
CCn1cnnc1CNC(=O)N1CCC(OCc2ccccc2)CC1	128.6
CC(c1ccon1)N(C)C(=O)C1CCN(C2CCCCC2)CC1 (stereo not given)	-1.584
Cc1ncc(CN(C)CC(O)c2ccc(OC(F)(F)F)cc2)s1 (stereo not given)	-20.59
CC(=O)c1cn(CCC(=O)N[C@H](C(=O)O)C(C)C)c2ccccc12	14.47
Cc1ccc(NC2CCN(C(=O)CCCc3ccccn3)CC2)nn1	17.2
COC1CCN(C(=O)c2csc(-c3ccccc3F)n2)CC1	15.42

Compound	Percent Effect [%]
COCc1nc(CNC(=O)c2cc(C)c(C)[nH]c2=O)no1	-2.692
O=C(Nc1ccccc1)c1ccc(NCc2ccncc2)nn1	-22.46
O=S(=O)(NC1=NCN(CCc2cccs2)CN1)c1ccccc1	2.891
Cc1nc(CN2CCC3(CC2)CCN(C(=O)c2cscn2)C3)cs1.O=C(O)C(F)(F)F	-22.9
Cc1n[nH]c(C)c1C1COCCN1C(=O)Cc1cccc(F)c1 (stereo not given)	-5.544
CCOCCS(=O)(=O)Cc1ccn(-c2cccc(F)c2)n1	-15
CC(c1ccon1)N(C)S(=O)(=O)NCc1ccccc1 (stereo not given)	110
CN1CCCC(c2cncc(C(=O)NCc3ccccc3Cl)n2)C1.O=CO (stereo not given)	120.9
CCC(C(=O)NCc1cc(N2CCOCC2)ncn1)n1cccn1 (stereo not given)	-0.1761
CC(C)NC(=O)Nc1ccc2c(c1)ncn2CC(=O)NCCN(C)C	117
CCC[C@H]1CN(Cc2ccc(N(C)C)nc2)C[C@@H]1NC(=O)CSC	-2.183
O=c1ccc2c([nH]1)CCN(S(=O)(=O)c1ccc3c(c1)OCCO3)C2	2.836
CO[C@H]1CN(C(C)C)C[C@@H]1NC(=O)c1cc(-c2ccccc2F)n[nH]1	-41.59
Cc1cnc(CNC2CCc3nc(C(C)C)nn3C2)cn1 (stereo not given)	130.4
CCc1nc(CN2CCCN(c3nccs3)CC2)no1	1.816
Cn1c(Cn2ccnc2)nnc1C1CCCN(Cc2ccncc2)C1 (stereo not given)	-0.06506
CC(NC(=O)Nc1cnn(CC(N)=O)c1)c1ccc(Cl)s1 (stereo not given)	9.25
OCCOc1cc(F)ccc1NCc1nc(-c2ccoc2)no1	-6.724
CC(=O)NC1CCCN(C(=O)NCCOc2ccc3c(c2)OCO3)C1 (stereo not given)	106.3
CCN(C)c1ncnc2c1CCN(C(=O)c1ccsc1)CC2.O=C(O)C(F)(F)F	-2.544
Cc1nc[nH]c1CN1CCOC(CCNC(=O)c2ccsc2)C1 (stereo not given)	3.165
